Reference: PubChem BioAssay (NCI)
The panel holds about 83,000 compounds, 20% with a hit somewhere; the sample as a whole holds those more often.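 48-hour exposure, single concentration, 96-well plates; percent growth endpoint where 0 means no net growth. Active: below 10.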 Unmarked numbers belong to inactive results. Activity calls are given as the source filed them.

test system: T-47D breast; test: NCI-60 one-dose screen, 48 h (100 = growth as untreated, 0 = no growth, -100 = all killed); conditions: 10 µM unless noted
Description: Growth inhibition of the T-47D human tumor cell line is measured as a screen for anti-cancer activity. Cells are grown in 96 well plates and exposed to the test compound for 48 hours. Compounds are tested at a single concentration, which is 10^-5 M for most compounds. The reported endpoint is percent growth (GI% or GIPRCNT), where numbers from 0 - 100% represent growth inhibition, and numbers from -100% - 0 represent cell death. For example, a value of 40 represents 60% growth inhibition. A value of 0 means no net growth occurred over the course of the experiment. A value of -40 indicates 40% of cells at the beginning of the experiment died by the end of the experiment. A value of -100 means all cells are dead at the end of the experiment.
NCI-60 Human Tumor Cell Lines Screen was performed using the standard one-dose NCI protocol, which is described in more detail at https://dtp.cancer.gov/discovery_development/nci-60/default.htm.
Compounds with GIPRCNT values below 10 were considered active. Activity score was based on GIPRCNT using the following formula: […]
Score is 0 for GIPRCNT values of 100 or above, 50 for GIPRCNT values of 0, and 100 for GIPRCNT values of -100.

Compound | growth
C=CC(=O)N1CCN(c2cccc(Oc3nccc(Nc4nnc(-c5ccc(Br)cc5)s4)n3)c2)CC1 | 63.6%
C=CCSc1nnc(NC(=O)CCl)s1 | 90.3%
CCCNc1nc2ccccc2c2c1S(=O)(=O)c1ccc(Cl)cc1C2=O | -1.34% (active)
COC(=O)C1Cc2ccccc2CN1C(=O)c1ccc2c(c1)Cc1ccccc1-2 (stereo not given) | 15.8% [50 µM]
O=C(Nc1nc2cc(C(=O)N3CCN(C(c4ccccc4)c4ccccc4)CC3)ccc2o1)c1ccc(NC2CCCCC2)c([N+](=O)[O-])c1 | 44.3%
CCOC(=O)C(=O)C(C(=O)OCC)c1ccccc1 (stereo not given) | 100%
COc1ccc2c(c1)CC[C@H](O)/C2=C/c1cc(OC)c(OC)c(OC)c1 | 51.9%
CC(C)C1=NOC(=O)C1=Cc1cn(-c2ccccc2)nc1-c1ccc(F)cc1 | 76.9%
COc1cc2nc3cc([N+](=O)[O-])ccc3c(NCCNCC(C)O)c2cc1OC (stereo not given) | -7.36% (active)
COc1ccc(Nc2nc(-c3cc(O)c(C)c(C)c3O)cs2)cc1 | 39.5%
C#COc1cccc(Nc2c(C#N)cnc3ncc(NC(=O)CCl)cc23)c1 | 4.8% [6.25 µM] (active)
CC1OC(n2c3ccccc3c3c4c(c5c6ccccc6[nH]c5c32)C(=O)N(CCN2CCCC2)C4=O)CC(O)C1O (stereo not given) | 51.9%
Clc1ccc(/C=N\N=C\c2ccc(Cl)c(Cl)c2)cc1Cl | 90.3%
Clc1cc(Cl)c(Cl)c(-c2nnc(SCc3ccncc3Br)o2)c1 | 96.1%
CCOC(=O)c1c(C(=O)c2cn(C)c3ccc(Br)cc23)c(-c2cn(C)c3ccc(Br)cc23)n(NC(=O)OC(C)(C)C)c1C | 58.8% [100 µM]
CCOC(=O)c1ccc2c(c1)nc(-c1ccccc1)n2C1CCCCC1 | 66.8%
S=c1sc2c(Cl)nc(-c3cccnc3)nc2n1-c1ccccc1 | -14.5% (active)
CCCC/C=C/[C@@H]1C[C@H]1CCO | 95.9%
Fc1ccc(CNc2c3ccccc3nc3ccccc23)c(F)c1 | 47.4%
O=C(NCCCl)Nc1ncccc1OCc1ccccc1 | 97.9%

Compound | growth
COC(=O)/C=C1/SC(=Nc2ccc(C(F)(F)F)cc2)N(CCc2c[nH]c3ccc(O)cc23)C1=O | 17.3%
Nc1c(C(=O)Nc2ccncc2)sc2nc3c(cc12)C(O)CCC3 (stereo not given) | 74.3%
Clc1ccc2c(c1)C(c1c[nH]c3ccccc13)(c1c[nH]c3ccccc13)CCO2 | -3.57% (active)
COCCn1cc(-c2csc(-c3cn(C)c4ccc(Br)cc34)n2)c2cccnc21 | 17.6%
CCSc1nc2scc(C)c2c(=O)[nH]1 | 101%
N#Cc1nc(-c2ccc(F)cc2)oc1S(=O)(=O)N1CCCCC1 | 2.97% (active)
CC(=O)c1c(C)nc(SCC(=O)Nc2cccc(O)c2)n1-c1ccc(Cl)cc1 | 95.9%
COc1cc(C2CC(c3ccc(Nc4nc(Nc5ccc(Cl)cc5)nc(Nc5ccc(Cl)cc5)n4)cc3)=NN2C(C)=O)cc(OC)c1OC (stereo not given) | 69.2%
COc1ccc(-c2nc3cc(C(=O)NCc4ccccc4)ccc3n2C2CCCCC2)cc1 | 68.2%
Cc1ccccc1/C=C/C(=O)c1cccc(OCCCOc2cccc(C(=O)/C=C/c3ccccc3C)c2)c1 | 73.2% [3 µM]
Nc1c(C(=O)Nc2ccccc2C(F)(F)F)sc2nc3c(cc12)CCC3 | 67.4%
O=C(Nc1cccc(-c2ccc(N3CCOCC3)nn2)c1)Nc1cccc(C(F)(F)F)c1 | 8.63% (active)
COc1ccc(F)cc1/C=C/C(=O)/C=C(/C=C/c1cc(F)ccc1OC)OB(F)F | 36.4%
COc1ccc(CN2c3ccccc3Sc3ccccc32)cc1F | 49.7%
COc1cc2c(c(OC)c1OC)CCC(c1cccc(C(=O)Nc3ccc(C#N)cc3)c1)O2 (stereo not given) | 3.61% (active)
CCN(CC)Cc1cc(C=C2C(=O)NC(=S)NC2=O)cc(OC)c1O | 114%
COc1ccc(-c2nc3c(ncc4ccc(=O)[nH]c43)s2)cc1 | 78.7%
Cc1sc2nc(NCCc3c[nH]c4ccc(Cl)cc34)[nH]c(=O)c2c1C | 44.9%
CSc1nnc(-c2cc3c([nH]c4ccccc43)c(-c3cccc(O)c3)n2)n1-c1ccccc1 | 44.9%
Cc1ccc(-c2nc(N3CCCNCC3)c3oc(-c4ccc(C)cc4)nc3n2)cc1 | -46% (active)
